Source: PubChem BioAssay
Pf Dd2 growth: P. falciparum Dd2 growth inhibition | SYBR Green, 72 h; stronger effect = lower value | activity change, % at 10 µM | hit rate 2.3% among 94,000; in the data active = activity change below about -80%; inconclusive = no clear call, values can overlap the other calls
C diff growth: C. difficile growth inhibition; Clostridium difficile clinical isolate growth, OD600, 24 h; stronger effect = lower value; growth activity, negative = inhibition, % at 16 µg/mL (by protocol); hit rate 0.25% among 86,000;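 active = mean growth activity at or below -80% and every replicate also at or below -80%; inconclusive = mean at or below -80% but some replicate above -80%; inactive = mean growth activity above -80%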
T cruzi growth-1: T. cruzi proliferation inhibition; T. cruzi beta-gal in NIH3T3, GalScreen luminescence, 90 h; inhibition, % at 8.34 µM; hit rate 5.9% among 77,000;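 active = mean inhibition above about 93%, with at least 55% of replicates each passing it, limit read from the data, passing the limit was not always enough; inconclusive = only one of those two conditions holds; inactive = neither condition holds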
T cruzi growth-2: blocks T. cruzi growth in NIH3T3 host cells | shares compounds with T cruzi growth-1 | T. cruzi beta-gal in NIH3T3, GalScreen luminescence, 90 h | inhibition, % at 8.35 µM | hit rate 72% among 5,600;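 active = mean replicate inhibition above about 95% and at least 55% of replicates individually reaching it, limit read from the data; inconclusive = only one of the two criteria is met; inactive = neither criterion is met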
T cruzi growth-3: inhibitors of T. cruzi proliferation. hit rate 21% among 5,600. inhibition, % at 2.09 µM. T. cruzi beta-gal in NIH3T3, GalScreen luminescence, 90 h. shares compounds with T cruzi growth-1;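 active = mean inhibition above about 95%, with at least 55% of replicates also reaching it, limit read from the data; inconclusive = meets just one of the two conditions; inactive = meets neither condition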
3T3 cytotox: kills mouse NIH/3T3 fibroblasts; AID 651742; hit rate 14% among 5,600; NIH/3T3 viability, CellTiter-Glo ATP luminescence, 90 h; shares compounds with T cruzi growth-1; cytotoxicity (signal decrease), % at 8.35 µM;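 active = mean signal decrease across replicates above about 35% based on untreated-well scatter, with enough replicates individually passing, limit read from the data; inconclusive = no rule stated though some were filed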
NIH3T3 tox 2: kills mouse NIH/3T3 fibroblasts. inhibition, % at 24.9 µM. NIH/3T3 viability, CellTiter-Glo ATP luminescence, 90 h. hit rate 56% among 5,600. shares compounds with T cruzi growth-1. AID 651744;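 active = mean loss of cell viability signal at or above a set limit, and enough replicates individually reaching it; inconclusive = meets only the mean limit or only the replicate share; inactive = meets neither condition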
Of the large screens only hits and unclear results are named; the others gave an inactive call (follow-up assays come after a bar, where shown); ! = not active in a repeat. Shown are actives, neighbours in structure and some others; about 6.7% of the full set was active somewhere.

COc1ccccc1NC(=O)N1CC[C@H]2[C@@H]1c1cc(C#Cc3ccc(F)cc3)ccc1N(C)[C@H]2CO	T cruzi growth-1 108.2 | T cruzi growth-2 106.0 | T cruzi growth-3 116.1 | 3T3 cytotox inactive | NIH3T3 tox 2 inactive
Cc1noc(C)c1NC(=O)N[C@H]1C=C[C@@H](CC(=O)N2CCN(C)CC2)O[C@@H]1CO	none
CC(=O)N(C)C[C@H]1Oc2cc(C#Cc3cccc(F)c3)ccc2S(=O)(=O)N([C@H](C)CO)C[C@H]1C	none
C[C@@H]1CN([C@H](C)CO)C(=O)c2cccc(NS(=O)(=O)c3cccs3)c2O[C@@H]1CN(C)CC1CCCCC1	none
C[C@H](CO)N1C[C@H](C)[C@H](CN(C)S(=O)(=O)c2ccc(Cl)cc2)OCCCC[C@H](C)Oc2ccc(NC(=O)c3ccncc3)cc2C1=O	none
C[C@H]1CN([C@@H](C)CO)C(=O)c2cc(C#CCC3CCCC3)cnc2O[C@@H]1CN(C)Cc1ccccn1	T cruzi growth-1 104.2 | T cruzi growth-2 100.7 | T cruzi growth-3 inactive | 3T3 cytotox inactive | NIH3T3 tox 2 106.6
COc1ccccc1C#Cc1ccc2c(c1)O[C@@H](CN(C)C)[C@@H](C)CN([C@H](C)CO)S2(=O)=O	none (no result: T cruzi growth-1)
C[C@@H]1CN([C@@H](C)CO)S(=O)(=O)c2ccc(-c3cccc(C(=O)N(C)C)c3)cc2O[C@@H]1CN(C)Cc1ccc2c(c1)OCO2	none (no result: T cruzi growth-1)
COc1ccccc1S(=O)(=O)N(C)C[C@@H]1Oc2cc(/C=C/c3ccccc3)ccc2S(=O)(=O)N([C@@H](C)CO)C[C@H]1C	Pf Dd2 growth inconclusive, T cruzi growth-1 127.7 | T cruzi growth-2 102.2 | T cruzi growth-3 106.4 | 3T3 cytotox 65.1 | NIH3T3 tox 2 62.1
C[C@H]1CN([C@@H](C)CO)C(=O)Cc2cc(NS(=O)(=O)c3ccccc3)ccc2O[C@H]1CN(C)Cc1ccc2c(c1)OCO2	none
CNC[C@H]1OCCCC[C@H](C)Oc2ccc(NC(=O)CCCN(C)C)cc2C(=O)N([C@H](C)CO)C[C@@H]1C	T cruzi growth-1 100! | T cruzi growth-2 inactive | T cruzi growth-3 inactive | 3T3 cytotox inactive | NIH3T3 tox 2 inactive
C[C@H](CO)N1C[C@H](C)[C@@H](CN(C)C(=O)CN(C)C)Oc2cc(C#CCC3CCCC3)ccc2S1(=O)=O	none
CN1C(=O)c2cc(NC(=O)Cc3cccs3)ccc2OC[C@@H]2O[C@H](CC(=O)N[C@H]3CCN(Cc4ccccc4)C3)CC[C@H]21	none (no result: Pf Dd2 growth)
C[C@@H]1CN([C@@H](C)CO)C(=O)c2cccc(N(C)C)c2O[C@H]1CN(C)S(=O)(=O)c1ccccc1	none
O=C(C1CCCC1)N1CCCCN2[C@H](C1)[C@H](c1ccc(C#CC3CC3)cc1)[C@@H]2CO	T cruzi growth-1 114 | T cruzi growth-2 99 | T cruzi growth-3 inactive | 3T3 cytotox inactive | NIH3T3 tox 2 inactive
O=C(Nc1cc(F)ccc1F)N1CCCCN2[C@H](CO)[C@H](c3ccc(C4=CCCCC4)cc3)[C@@H]2C1	none
COCC(=O)N1[C@H](CO)[C@@H](c2ccccc2-c2ccccc2)[C@@H]1C#N	none (no result: T cruzi growth-1)
COc1ccc(NC(=O)N(C)C[C@@H]2OCc3ccccc3-c3c(n(C)c4ccccc34)C(=O)N([C@@H](C)CO)C[C@H]2C)c(OC)c1	none
COc1ccc(S(=O)(=O)Nc2ccc3c(c2)CC(=O)N([C@H](C)CO)C[C@H](C)[C@@H](CN(C)Cc2ccccc2)O3)cc1	T cruzi growth-1 99.5 | T cruzi growth-2 103.6 | T cruzi growth-3 inactive | 3T3 cytotox inactive | NIH3T3 tox 2 inactive
COc1ccccc1-c1ccc([C@@H]2[C@H](CO)N3CCCCN(C(=O)CN4CCOCC4)C[C@@H]23)cc1	none
C[C@@H]1CN([C@H](C)CO)C(=O)c2cc(NS(=O)(=O)c3ccc(F)cc3)ccc2O[C@@H](C)CCCCO[C@@H]1CN(C)Cc1ccc2c(c1)OCO2	T cruzi growth-1 102 (no result: C diff growth) | T cruzi growth-2 inactive | T cruzi growth-3 105 | 3T3 cytotox 71 | NIH3T3 tox 2 105
CCCNC(=O)C[C@@H]1C[C@H]2c3cc(NC(=O)Nc4ccccc4F)ccc3O[C@H]2[C@@H](CO)O1	none
C[C@H](CO)N1C[C@H](C)[C@H](CN(C)C(=O)Nc2ccc3c(c2)OCO3)Oc2ccc(NC(=O)CCN3CCOCC3)cc2C1=O	none (no result: C diff growth)
CCCNC(=O)N1[C@@H](CO)[C@H](c2ccccc2)C12CN(C(=O)c1cccnc1)C2	none (no result: T cruzi growth-1)
C[C@H]1CCCCO[C@H](CN(C)S(=O)(=O)c2ccccc2)[C@@H](C)CN([C@@H](C)CO)C(=O)c2cc(NS(=O)(=O)c3ccc(F)cc3)ccc2O1	T cruzi growth-1 97.0 | T cruzi growth-2 109.9 | T cruzi growth-3 inactive | 3T3 cytotox inactive | NIH3T3 tox 2 inactive
COc1ccc(S(=O)(=O)Nc2ccc3c(c2)C(=O)N([C@H](C)CO)C[C@@H](C)[C@H](CN(C)Cc2ccc(C(=O)O)cc2)OCCCC[C@@H](C)O3)cc1	none
CN1c2ccc(-c3cccc(C#N)c3)cc2[C@H]2[C@H](CCN2S(=O)(=O)c2ccccc2)[C@H]1CO	T cruzi growth-1 101 | T cruzi growth-2 108 | T cruzi growth-3 inactive | 3T3 cytotox inactive | NIH3T3 tox 2 26
C[C@@H]1CN([C@@H](C)CO)C(=O)c2cc(-c3ccc(F)cc3)cnc2O[C@@H]1CN(C)CC1CC1	none (no result: C diff growth)
CCC(=O)N1[C@H](CO)[C@H]2c3ccccc3N(C(=O)Nc3ccccc3Cl)C[C@H]21	none
COc1ccc(NC(=O)N(C)C[C@H]2Oc3ccc(NC(=O)Cc4cn(C)c5ccccc45)cc3C(=O)N([C@@H](C)CO)C[C@H]2C)cc1	none
COc1ccc(S(=O)(=O)N(C)C[C@H]2OCCCC[C@@H](C)Oc3ccc(NS(=O)(=O)c4cn(C)cn4)cc3C(=O)N([C@@H](C)CO)C[C@@H]2C)cc1	none (no result: C diff growth)
C[C@@H]1CN([C@H](C)CO)C(=O)c2cc(NC(=O)Nc3ccc(F)cc3)ccc2O[C@@H](C)CCCCO[C@@H]1CN(C)S(=O)(=O)c1ccc(Cl)cc1	none
O=C(C[C@H]1C[C@H]2c3cc(NC(=O)NC4CCCCC4)ccc3O[C@H]2[C@@H](CO)O1)NCc1cccnc1	none
C[C@H](CO)N1C[C@H](C)[C@@H](CN(C)C)Oc2cc(C#CCC3CCCC3)ccc2S1(=O)=O	T cruzi growth-1 inconclusive | T cruzi growth-2 107 | T cruzi growth-3 inactive | 3T3 cytotox inactive | NIH3T3 tox 2 103
COc1ccc2c3c(n(C)c2c1)[C@@H](CO)N(C(=O)c1cccnc1)CC31CN(S(C)(=O)=O)C1	none (no result: T cruzi growth-1)
C[C@@H]1CN([C@@H](C)CO)C(=O)c2cc(C#Cc3ccccn3)cnc2O[C@H]1CN(C)Cc1cccnc1	none
C/C=C/c1ccc2c(c1)O[C@H](CN(C)C(=O)Nc1ccc(C(F)(F)F)cc1)[C@H](C)CN([C@H](C)CO)S2(=O)=O	T cruzi growth-1 100 | T cruzi growth-2 96 | T cruzi growth-3 inactive | 3T3 cytotox 38 | NIH3T3 tox 2 90
